# Screens (PubChem BioAssay)
# TGFb inhibitor: blocks TGF-b signaling. 1.2% of 410,000 active. HepG2 CAGA-GFP TGF-b/SMAD3 reporter, GFP fluorescence, 18 h; TGF-beta stimulated, 500 pg/mL final. Potency, µM (series often up to 46.1 µM), for the others: at the top dose activity, negative = inhibition, most hits filed as inhibitors; also: % is scaled to controls: 0 for no effect and ±100 for the full control effect; nearly all actives have a fitted effect of over 65% in size
#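 Using HEPG2 CAGA-GFP reporter cells at 1000 cells/well, we pinned test compounds, stimulated with recombinant TGF-beta (500 pg/mL final) and measured total well GFP after 18 h.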
# TDP1 cell CPT: DT40-hTDP1 cell growth loss with CPT. chicken DT40 Tdp1-/-;hTDP1 cells + 20 nM CPT, ATP luminescence, 48 h. Potency, µM (highest dose often 46.2 µM), without a hit: at the highest dose activity change, negative = growth inhibition, actives largely listed as inhibitors. 12% of 420,000 active. AID 686979; also: % is scaled to controls: 0 for no effect and ±100 for the full control effect; nearly all actives have a fitted effect of over 55% in size
#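 Chicken DT40 Tdp1-/- cells stably complemented with human TDP1 were seeded at 400 cells/well in medium containing 20 nM camptothecin, exposed to pin-transferred compounds, and grown at 37 °C for at least 48 hr. Viability was read as ATP luminescence.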
# TDP1 cell noCPT: qHTS for Inhibitors of human tyrosyl-DNA phosphodiesterase 1 (TDP1): qHTS in cells in absence of CPT. DT40 Tdp1-/- hTDP1 cells, no CPT, ATP luminescence, 48 h. Potency, µM (highest dose often 46.2 µM), for the others: top-dose activity change, negative = growth inhibition, most hits filed as inhibitors. 15% of 420,000 active. AID 686978, 2013; also: % is scaled to controls: 0 for no effect and ±100 for the full control effect; nearly all actives have a fitted effect of over 55% in size
#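 Growth kinetics read by CellTiter-Glo luminescence after ≥48 hr at 37 °C. Cells: DT40 Tdp1-/- stably carrying human TDP1, 400 per well, compound exposure in the absence of CPT (DMSO vehicle).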
# ATXN2 expr inh: ATXN2 expression inhibition | 0.72% of 360,000 active | Potency, µM (doses to about 57 µM), inactives show at the highest dose activity change, negative = inhibition, actives largely listed as inhibitors | HEK-293 ATXN2-luciferase reporter, luminescence, 24 h; also: % is scaled to controls: 0 for no effect and ±100 for the full control effect; nearly all actives have a fitted effect of over 55% in size
#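 qHTS (up to 57 uM final) was run with 24 h compound exposure of reporter cells at 37 °C. Each well was multiplexed: SteadyGlo luminescence measured ATXN2-luciferase expression after a fluorogenic Gly-Phe-AFC viability readout (25 uM final).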
# ATXN viability: viability counter-screen for ATXN expression inhibitors; 0.49% of 400,000 active; Potency, µM (series often up to 56.7 µM), usual class: cytotoxic; S2 cells (HEK-293 line with an ATXN2-luciferase reporter) viability, CellTiter-Fluor protease fluorescence, 24 h; also: nearly all actives have a fitted effect of over 40% in size
# HepG2 viability: HepG2 cytotoxicity, counter-screen for TGF-b inhibitors; HepG2 CAGA-GFP viability, ATP luminescence, 18 h; Potency, µM (titrated, usually from 46.1 µM), for the others: at the highest dose activity change, negative = cytotoxicity, actives largely listed as cytotoxic; 0.76% of 410,000 active
#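 CellTiter-Glo luminescence gave cytotoxicity after 18 hours at 37 degrees C. The cells were HepG2 CAGA-GFP in 1% FBS DMEM, stimulated with 500 pg/mL TGF-beta after compound addition. %Activity was normalised to no-cell wells (complete cell-killing) and DMSO (no toxicity), and curves were fitted and classified.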
# The depositor's hits bear a star; i = inactive; u = inconclusive; x = not tested or not shown; ! = not confirmed by another sample; [ ] = dose if it differs, or a comment. This is a sample that favours compounds with a hit; in the whole collection about 17% have one here. Calls follow the shape of the dose curve; as a rule, active = well fitted curve in the direction sought with a large enough effect; inconclusive = small, poorly fitted or top-dose-only effect, or another doubt; inactive = no such curve, though single readings can be large; an effect the other way counts as inactive or inconclusive. Potency is read from the fitted curve at half-maximal effect.
SMILES,TGFb inhibitor,TDP1 cell CPT,TDP1 cell noCPT,ATXN2 expr inh,ATXN viability,HepG2 viability
O=C(Nc1cccc(-c2ccc(N3CCOCC3)nn2)c1)c1ccc(F)cc1F,-6.8%,-5.9%,-21.0%,14.1%,i,-1.2%
C/C(=N\NC(=O)c1cccnc1)c1ccc(OC2OCCOC2Oc2ccc(/C(C)=N/NC(=O)c3cccnc3)cc2)cc1 (centres undefined),0.3%,u,20.6µM*,-3.2%,i,14.4%
COc1ccc(-c2nc3ccccc3c(=O)n2N)cc1,-7.4%,-2.7%,-23.2%,9.8%,i,-3.9%
CC(C)N1C/C(=C/c2cccnc2)C(=O)/C(=C/c2cccnc2)C1,7.08µM*,1.64µM*,1.64µM*,-10.9%,u,-28.0%
O=C(Nc1ccc(Br)cn1)c1ccc(Br)s1,20.5%,u,25.9µM*,30.3%,i,0.2%
COc1cc2nc(N3CCCC(O)C3)c(CNCc3ccccc3C(F)(F)F)cc2c(OC)c1OC (centres undefined),x,22.5%[9.04 µM],u,x,i,x
CN(C)C(=O)c1ccc(-c2cc(C(F)(F)F)n(C)n2)s1,6.7%,6.9%,3.9%,-5.9%,i,1.4%
CCOc1ccc2nc(NCCO)[nH]c2c1,u,-15.9%,-22.6%,0.4%,i,0.4%
CCCCc1ccc2nc(NC(=O)OC)[nH]c2c1,x,0.0718µM*,0.057µM*,21.1%,u,x
CCN(CC)CCNC(=O)c1ccc(NC(=O)c2c(C)nn(-c3ccc(F)cc3)c2Cl)cc1,15.2%,-17.6%,-9.2%,-11.8%,i,-10.7%
C/C(Cl)=C\Cn1c(O)c(N=O)c2ccccc21,u,-15.1%,-21.2%,-20.7%,i,-14.4%
Cc1cccn2cc(-c3ccc(S(=O)(=O)N4CCOCC4)cc3)nc12,-4.6%,u,16.4µM*,2.9%,i,3.0%
CCOC(=O)c1cc(-c2ccc(OC)cc2)n(CCC(=O)Nc2cccc(C)c2C)c1C,0.0%,-29.4%,u,x,x,-2.1%
FC(F)(F)c1nc(NCc2cccnc2)c2ccccc2n1,4.2%,u,23.1µM*,3.1%,i,-11.4%
CCN1CCN(CCCNC(=O)c2ccc3c(Cl)c4c(nc3c2)CCCC4)CC1,u,u,18.4µM*,u,i,-30.3%
N#Cc1c(-c2ccccc2)nc(SCC(=O)N2c3ccccc3Sc3ccccc32)[nH]c1=O,-11.6%,-6.0%,-0.4%,-23.7%,i,-5.1%
CN1CCN(S(=O)(=O)c2cccc(C(=O)Oc3ccc(C(C)(C)C)cc3)c2)CC1,16.1%,u,u,-12.8%,i,15.2%
CCOC(=O)Cc1csc(SC(C)C(=O)Nc2ccc(NC(C)=O)cc2)n1 (centres undefined),-17.7%,-2.5%,-27.6%,7.9%,i,-7.4%
Cc1ccc2occ(/C=C/C(=O)c3ccccc3O)c(=O)c2c1,31.4%,18.4µM*,u,13.2%,i,5.8%
COC(=O)Cn1cc([N+](=O)[O-])nc1C,5.8%,-4.8%,-9.4%,x,u,26.4%
O=S1(=O)CCOCCCN1Cc1ccccc1Br,0.4%,29.1µM*!,-27.7%,-0.7%,i,2.5%
O=C(/C=C/c1ccco1)Nc1ccc(-c2nc3ccccc3[nH]2)cc1,4.2%,-0.6%,u,u,u,0.0%
Cc1ccc(S(=O)(=O)N2C3CC(c4ccccc4)N(S(=O)(=O)c4ccccc4Cl)CC3C(=O)C[C@H]2c2ccccc2)cc1 (some centres undefined),x,-14.0%,-15.9%,x,x,x
CC(=O)N1C(=O)C(=C2C=C(C)OC(C)=C2)c2ccccc21,10.1%,u,u,-8.3%,i,-15.4%
CCOC(=O)c1ccc(NC(=O)c2ncn3c2C(=O)NC[C@H]3C)cc1,-23.2%,u,u,-5.6%,i,-12.8%
SMILES,TGFb inhibitor,TDP1 cell CPT,TDP1 cell noCPT,ATXN2 expr inh,ATXN viability,HepG2 viability
Cc1ccc(Nc2nc(Nc3ccc(C)cc3)nc(SC3=NCCS3)n2)cc1,u,u,18.4µM*,-27.0%,u,-26.2%
CC(=O)c1ccc(Nc2cc(C)nc3ccc(C)cc23)cc1,-12.6%,u,u,-29.2%,u,-45.4%
COc1ccc(OCc2cc(C(=O)NC(C)Cc3ccccn3)no2)c(Cl)c1 (centres undefined),-13.2%,u,u,3.7%,i,-12.4%
O=C1NC(c2ccco2)Nc2sc3c(c21)CCN(Cc1ccccc1)C3 (centres undefined),14.3%,23.1µM*,16.4µM*,-6.3%,x,3.0%
COCc1cc(CN2CCCC2)c(O)c2ncccc12,u,0.651µM*,0.82µM*,u,u,-25.9%
Cc1nc(CN2CCN(Cc3nc(C(c4ccccc4)c4ccccc4)no3)CC2)cs1,4.8%,7.31µM*,10.3µM*,-2.7%,i,-7.9%
CNc1nc(NC#N)nc(SC)n1,-2.7%,20.6µM*,u,0.4%,i,-0.2%
Cc1ccccc1NC(=O)c1cccc(C(=O)Nc2ccccc2C)n1,0.9%,-14.5%,u,4.0%,i,-5.3%
Cc1ccccc1Nc1nc(NCc2ccco2)c2ccccc2n1,u,5.8µM*,3.66µM*,u,u,-36.9%
Cc1ccc(C2NC(c3ccc(C)cc3)C(C)C(=O)C2C)cc1 (centres undefined),-19.6%,u,u,x,i,-1.4%
COc1cc(C)ccc1OCC(=O)Nc1ccccc1N1CCOCC1,-29.2%,-23.0%,u,-24.8%,i,-4.0%
COc1ccc(-c2noc(CN(C)C(=O)CCCN3C(=O)[C@H]4CC=CC[C@H]4C3=O)n2)cc1,6.7%,u,u,x,i,-11.3%
Cc1cc(C)n2nc(SCc3cccc(S(=O)(=O)N(C)C)c3)nc2n1,-21.5%,u,14.6µM*,-6.0%,i,-29.2%
CC(C)c1cccc(-c2csc(C(C)(O)c3cccc(F)c3)n2)c1 (centres undefined),u,20.6µM*,u,-8.3%,u,15.8µM*
